# Reference: PubChem BioAssay (Tox21)
# “And” between values parts separate entries of the source, which are not always exact repeats. Equal values may be shown once. A structure can be active in one record and inactive in another. The source made the active and inactive calls. A call without a number means that no potency is given here. Unless noted, the call rests on the fitted dose curve; in most records, active means well fitted curve in the direction sought with a large enough effect in the repeat runs; inconclusive means weak or mixed curves; inactive means no such curve, though single readings can be large; an effect the other way counts as inactive or inconclusive. Residues, ends and D or L forms follow the SMILES beside them.
# How the values were obtained:
# [1] = qHTS assay to identify small molecule antagonists of the thyroid receptor (TR) signaling pathway - cell viability counter screen (AID 743064); further: nearly all actives have a fitted effect of over 50% in size; further: potency means the concentration at half of the fitted maximal effect
# Method in brief: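 Viability of T3-stimulated (1 nM final) GH3.TRE-Luc cells is measured by CellTiter-Fluor fluorescence after 23.5 h compound exposure at 37 °C plus 30 min reagent incubation.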
# [2] = qHTS assay to identify small molecule antagonists of the thyroid receptor (TR) signaling pathway (AID 743065); further: nearly all actives have a fitted effect of over 55% in size; further: potency means the concentration at half of the fitted maximal effect
# Method in brief: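 GH3.TRE-Luc rat pituitary cells carrying two TR response elements driving luciferase were plated for 4 h, given compound plus 1 nM T3 (final), and incubated 23.5 h at 37 C. ONE-Glo luminescence measured reporter inhibition; CellTiter-Fluor fluorescence tracked cytotoxicity.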
# [3] = test system: thyroid hormone receptor (rat, GH3 cells); test: qHTS assay to identify small molecule agonists of the thyroid receptor (TR) signaling pathway (AID 743066; calls by dose curve)
# [4] = molecular target: Estrogen receptor (Homo sapiens) (UniProt P03372); test: qHTS assay to identify small molecule antagonists of the estrogen receptor alpha (ER-alpha) signaling pathway (AID 743069; active means well fitted curve in the direction sought with a large enough effect in the signal ratio in the repeat runs, not every such curve was filed as active; inconclusive means weak or mixed curves, or effect the other way; inactive means no such curve, though single readings can be large or run the other way; the % refers to the signal ratio; further: potency means the concentration at half of the fitted maximal effect)
# Method in brief: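 HEK293 cells stably carrying an ER-alpha-UAS-bla beta-lactamase reporter were pre-cultured overnight in 2% charcoal-stripped FBS medium. Test compounds in DMSO were added together with 17beta-estradiol for 18 hr at 37C. Read-out was fluorescence after 2 hr with LiveBLAzer B/G FRET substrate at room temperature.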
# [5] = molecular target: Estrogen receptor (Homo sapiens) (UniProt P03372); test: qHTS assay to identify small molecule agonists of the estrogen receptor alpha (ER-alpha) signaling pathway (AID 743075; calls by dose curve; further: potency means the concentration at half of the fitted maximal effect)
# [6] = qHTS assay to identify small molecule antagonists of the estrogen receptor alpha (ER-alpha) signaling pathway using the BG1 cell line (AID 743080; calls by dose curve;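 further: BG1 cells stimulated with 17beta-estradiol alongside compound; series mostly up to about 70 µM; nearly all actives have a fitted effect of over 25% in size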)
# Method in brief: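 Seeding, 24 h rest, compound transfer from DMSO, 17beta-estradiol addition, 21.5 h incubation, CellTiter-Fluor (30 min, 37 C), then ONE-Glo (30 min, room temperature): this sequence was run on BG1-Luc-4E2 reporter cells.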
# [7] = qHTS assay to identify small molecule antagonists of the estrogen receptor alpha (ER-alpha) signaling pathway using the BG1 cell line - cell viability counter screen (AID 743081);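 further: compound given together with 17beta-estradiol as the ER stimulus; series mostly up to about 70 µM; nearly all actives have a fitted effect of over 45% in size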
# Aromatase (Homo sapiens) = Aromatase (Homo sapiens) (UniProt P11511); test: qHTS assay to identify aromatase inhibitors (AID 743083); further: nearly all actives have a fitted effect of over 55% in size; further: potency means the concentration at half of the fitted maximal effect
# [8] = molecular target: Aryl hydrocarbon receptor (Homo sapiens) (UniProt P35869); test: qHTS assay to identify small molecule that activate the aryl hydrocarbon receptor (AhR) signaling pathway (AID 743085); further: nearly all actives have a fitted effect of over 15% in size; further: potency means the concentration at half of the fitted maximal effect;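 on activation: HG2L7.5c1 human HepG2 liver cells with stably integrated DRE-driven firefly reporter; series mostly up to about 70 µM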
# Method in brief: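 A multiplexed format paired cell viability (CellTiter-Fluor fluorescence) with AhR-dependent luciferase output (ONE-Glo luminescence) in the same wells of HepG2 DRE-luc cells after 24 h compound exposure at 37C.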
# [9] = qHTS assay for small molecule activators of the heat shock response signaling pathway - cell viability counter screen (AID 743209); further: nearly all actives have a fitted effect of over 50% in size; further: potency means the concentration at half of the fitted maximal effect
# Method in brief: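 Counter screen for cytotoxicity in HeLa HSE-bla reporter cells. Treatment was 5 h at 37 C; viability was detected by luminescent ATP assay (CellTiter-Glo) in the same wells as the beta-lactamase read.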
# [10] = qHTS assay to identify small molecule agonists of the peroxisome proliferator-activated receptor delta (PPARd) signaling pathway - cell viability counter screen (AID 743211); further: nearly all actives have a fitted effect of over 55% in size; further: potency means the concentration at half of the fitted maximal effect
# Method in brief: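 Tox21 library compounds, delivered in DMSO, were incubated 17 h with PPARd-bla HEK293H cells; cytotoxicity was taken from CellTiter-Glo luminescence read 30 min after reagent addition.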
# [11] = qHTS assay to identify small molecule antagonists of the estrogen receptor alpha (ER-alpha) signaling pathway - cell viability counter screen (AID 743074; calls by dose curve; further: nearly all actives have a fitted effect of over 45% in size; further: potency means the concentration at half of the fitted maximal effect)
# [12] = molecular target: Estrogen receptor (Homo sapiens) (UniProt P03372); test: qHTS assay to identify small molecule agonists of the estrogen receptor alpha (ER-alpha) signaling pathway using the BG1 cell line (AID 743079); further: nearly all actives have a fitted effect of over 20% in size; further: potency means the concentration at half of the fitted maximal effect
# [13] = qHTS assay to identify aromatase inhibitors - cell viability counter screen (AID 743084);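 further: cells stimulated with testosterone during compound exposure; nearly all actives have a fitted effect of over 55% in size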; further: potency means the concentration at half of the fitted maximal effect
# [14] = qHTS assay to identify small molecule that activate the aryl hydrocarbon receptor (AhR) signaling pathway - cell viability counter screen (AID 743086);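 further: HepG2 liver cells carrying the AhR DRE luciferase reporter; series mostly up to about 70 µM; nearly all actives have a fitted effect of over 45% in size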
# Method in brief: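 HepG2-AhR-luc (HG2L7.5c1) cells, 4000/well, were preincubated 5 h at 37C, exposed to compound in qHTS format for 24 hr at 37C, then given CellTiter-Fluor for 30 min; viability was read as fluorescence in the reporter wells.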
# [15] = molecular target: Peroxisome proliferator-activated receptor gamma (Homo sapiens) (UniProt P37231); test: qHTS assay to identify small molecule agonists of the peroxisome proliferator-activated receptor gamma (PPARg) signaling pathway (AID 743094; active means well fitted activation curve with a large enough effect in the signal ratio in the repeat runs, not every such curve was filed as active; inconclusive means weak or mixed curves, or effect the other way; inactive means no such curve, though single readings can be large or run the other way; the % refers to the signal ratio)
# Method in brief: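 Following 5 h plating at 37C, PPARg-bla HEK293H cells receive compound or DMSO for 17 h; fluorescence intensity is recorded after LiveBLAzer B/G loading for 1 h at room temperature.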
# [16] = qHTS assay to identify small molecule antagonists of the peroxisome proliferator-activated receptor gamma (PPARg) signaling pathway - cell viability counter screen (AID 743194); further: nearly all actives have a fitted effect of over 55% in size; further: potency means the concentration at half of the fitted maximal effect
# Method in brief: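 PPARg-UAS-bla HEK293H cells were plated, rested 5 h at 37 C, then treated with compounds plus rosiglitazone (50 nM final) for 17 h at 37 C; viability was then read by CellTiter-Glo luminescence after 30 min at room temperature.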
# [17] = qHTS assay for small molecule agonists of the antioxidant response element (ARE) signaling pathway (AID 743202; active means well fitted activation curve with a large enough effect in the signal ratio in the repeat runs, not every such curve was filed as active; inconclusive means weak or mixed curves, or effect the other way; inactive means no such curve, though single readings can be large or run the other way; the % refers to the signal ratio; further: potency means the concentration at half of the fitted maximal effect)
# Method in brief: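 Read-out: LiveBLAzer B/G FRET substrate fluorescence after 2 h at room temperature, following 16 h compound treatment at 37 C of HepG2 cells carrying an ARE-driven beta-lactamase reporter.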
# [18] = qHTS assay for small molecule activators of the heat shock response signaling pathway (AID 743210; active means well fitted activation curve with a large enough effect in the signal ratio in the repeat runs, with a control signal flat, not every such curve was filed as active; inconclusive means weak or mixed curves; the % refers to the signal ratio; further: series mostly up to about 63 µM)
# Method in brief: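 HSE-bla HeLa cells (beta-lactamase reporter under heat shock response elements) were exposed to compounds for 5 h at 37 C, then loaded with LiveBLAzer B/G FRET substrate for 2.5 h at room temperature before fluorescence reading.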
# [19] = molecular target: Peroxisome proliferator-activated receptor gamma (Homo sapiens) (UniProt P37231); test: qHTS assay to identify small molecule antagonists of the peroxisome proliferator-activated receptor gamma (PPARg) signaling pathway (AID 743191; calls by dose curve; further: series mostly up to about 63 µM; nearly all actives have a fitted effect of over 30% in size)
# Method in brief: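 GeneBLAzer PPARg UAS-bla HEK293H cells carrying a UAS-driven beta-lactamase reporter were plated at 3000 cells/well, preincubated 5 h at 37C, then given compound for 17 h at 37C; LiveBLAzer B/G FRET substrate was read after 1 h at room temperature.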
# Sequence of Aromatase (Homo sapiens) (P11511 whole entry, looked up): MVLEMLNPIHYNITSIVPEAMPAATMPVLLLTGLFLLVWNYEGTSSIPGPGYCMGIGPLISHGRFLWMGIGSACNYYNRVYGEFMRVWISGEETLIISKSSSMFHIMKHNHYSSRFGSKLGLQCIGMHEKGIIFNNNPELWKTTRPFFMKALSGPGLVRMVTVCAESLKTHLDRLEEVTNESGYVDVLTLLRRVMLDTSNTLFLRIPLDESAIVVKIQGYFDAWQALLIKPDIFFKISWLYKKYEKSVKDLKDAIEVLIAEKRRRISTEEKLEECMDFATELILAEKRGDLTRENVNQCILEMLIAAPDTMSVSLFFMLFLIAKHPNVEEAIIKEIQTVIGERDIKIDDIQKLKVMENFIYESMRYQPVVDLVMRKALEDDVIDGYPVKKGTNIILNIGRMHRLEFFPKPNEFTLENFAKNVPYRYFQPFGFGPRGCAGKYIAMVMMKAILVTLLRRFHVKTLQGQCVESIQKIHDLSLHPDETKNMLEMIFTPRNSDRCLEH
# Sequence of Peroxisome proliferator-activated receptor gamma (Homo sapiens) (P37231 whole entry, looked up): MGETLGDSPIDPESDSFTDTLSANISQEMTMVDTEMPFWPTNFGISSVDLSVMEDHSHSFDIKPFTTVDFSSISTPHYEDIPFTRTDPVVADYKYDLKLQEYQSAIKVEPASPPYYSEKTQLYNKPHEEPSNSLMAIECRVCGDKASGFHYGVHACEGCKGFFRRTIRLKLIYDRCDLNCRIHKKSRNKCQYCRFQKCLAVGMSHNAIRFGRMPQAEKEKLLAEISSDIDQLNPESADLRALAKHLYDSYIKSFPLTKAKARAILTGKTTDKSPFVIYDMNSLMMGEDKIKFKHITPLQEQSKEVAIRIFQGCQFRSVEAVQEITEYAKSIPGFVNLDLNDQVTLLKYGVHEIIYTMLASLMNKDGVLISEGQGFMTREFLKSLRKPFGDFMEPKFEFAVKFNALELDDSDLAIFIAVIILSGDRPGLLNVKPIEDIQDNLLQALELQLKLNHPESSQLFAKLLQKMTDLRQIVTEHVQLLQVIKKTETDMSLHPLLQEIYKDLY
# Sequence of Aryl hydrocarbon receptor (Homo sapiens) (P35869 whole entry, looked up): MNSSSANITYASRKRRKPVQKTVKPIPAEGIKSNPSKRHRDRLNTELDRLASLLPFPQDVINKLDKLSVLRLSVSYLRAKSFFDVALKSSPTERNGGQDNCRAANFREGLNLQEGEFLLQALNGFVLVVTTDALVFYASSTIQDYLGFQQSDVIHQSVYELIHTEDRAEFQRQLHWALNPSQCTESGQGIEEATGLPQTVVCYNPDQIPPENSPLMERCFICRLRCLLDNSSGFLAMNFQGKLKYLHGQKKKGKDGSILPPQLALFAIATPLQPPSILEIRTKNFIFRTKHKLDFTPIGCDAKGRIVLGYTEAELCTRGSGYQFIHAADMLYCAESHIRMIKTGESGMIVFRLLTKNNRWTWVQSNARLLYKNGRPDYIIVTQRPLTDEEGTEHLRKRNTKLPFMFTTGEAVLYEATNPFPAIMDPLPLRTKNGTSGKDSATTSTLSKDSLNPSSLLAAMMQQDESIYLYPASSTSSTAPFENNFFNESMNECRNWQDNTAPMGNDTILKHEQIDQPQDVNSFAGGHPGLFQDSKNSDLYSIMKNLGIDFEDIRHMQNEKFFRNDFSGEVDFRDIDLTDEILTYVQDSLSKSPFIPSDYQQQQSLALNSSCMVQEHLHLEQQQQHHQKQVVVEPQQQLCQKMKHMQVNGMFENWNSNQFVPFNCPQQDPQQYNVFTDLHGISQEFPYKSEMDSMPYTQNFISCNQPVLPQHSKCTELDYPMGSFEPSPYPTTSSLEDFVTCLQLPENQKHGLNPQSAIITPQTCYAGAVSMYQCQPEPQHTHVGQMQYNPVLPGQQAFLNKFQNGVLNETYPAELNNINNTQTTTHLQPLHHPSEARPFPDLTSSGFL
# Sequence of Estrogen receptor (Homo sapiens) (P03372 whole entry, looked up): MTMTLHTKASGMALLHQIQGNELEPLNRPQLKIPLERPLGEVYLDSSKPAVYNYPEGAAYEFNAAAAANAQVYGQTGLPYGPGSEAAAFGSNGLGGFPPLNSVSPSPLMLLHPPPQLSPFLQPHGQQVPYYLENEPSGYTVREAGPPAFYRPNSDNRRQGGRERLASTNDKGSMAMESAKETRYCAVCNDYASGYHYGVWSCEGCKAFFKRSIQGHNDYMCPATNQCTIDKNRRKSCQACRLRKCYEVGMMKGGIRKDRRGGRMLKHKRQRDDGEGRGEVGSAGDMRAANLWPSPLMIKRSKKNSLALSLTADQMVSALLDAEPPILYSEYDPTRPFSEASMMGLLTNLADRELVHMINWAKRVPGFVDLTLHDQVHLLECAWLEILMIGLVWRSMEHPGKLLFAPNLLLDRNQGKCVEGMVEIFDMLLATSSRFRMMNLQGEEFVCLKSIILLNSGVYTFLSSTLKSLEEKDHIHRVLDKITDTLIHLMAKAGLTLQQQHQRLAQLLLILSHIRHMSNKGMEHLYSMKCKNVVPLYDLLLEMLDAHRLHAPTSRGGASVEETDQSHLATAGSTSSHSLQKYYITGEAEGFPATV
Structure (SMILES),Potency [1],Potency [2],Potency [3],Potency [4],Potency [5],Potency [6],Potency [7],Potency (Aromatase (Homo sapiens)),Potency [8],Potency [9],Potency [10],Potency [11],Potency [12],Potency [13],Potency [14],Potency [15],Potency [16],Potency [17],outcome [18],Potency [19]
CC(Cc1ccc(O)c(O)c1)C(C)Cc1ccc(O)c(O)c1 (configuration not stated),13.7 µM (active),7.7 µM (active),inactive,54.9 µM [inconclusive] (active),17.4 nM [inconclusive] (active),inactive,inactive,inactive,inactive,inactive,inactive,–,–,–,–,–,–,–,–,–
COC(=O)[C@H]1[C@H]2C[C@H]3c4[nH]c5ccccc5c4CCN3C[C@H]2CC[C@@H]1O,inactive,inactive,inactive,inactive,inactive,–,inactive,inactive,18.8 µM (active),–,–,inactive,inactive,inactive,inactive,inactive,–,–,–,–
C[C@H]1O[C@@H](O[C@H]2CC[C@@]3(C)[C@H](CC[C@@H]4[C@@H]3C[C@@H](O)[C@]3(C)[C@@H](C5=CC(=O)OC5)CC[C@]43O)C2)C[C@H](O)[C@@H]1O[C@H]1C[C@H](O)[C@H](O[C@H]2C[C@H](O)[C@H](O[C@@H]3O[C@H](CO)[C@@H](O)[C@H](O)[C@H]3O)[C@@H](C)O2)[C@@H](C)O1,inactive,inactive,inactive,–,inactive,–,inactive,inactive,inactive,1.06 µM (active),0.298 µM (active),268 nM (active),–,inactive,inactive,–,150 nM (active),–,–,–
CCCOC(=O)c1ccc(O)cc1,inactive,inactive,inactive,inactive,26.8 µM [activator] (active) and 24.5 µM [inconclusive] (active),–,inactive,inactive,inactive and 23 µM (active),inactive,–,inactive,21.1 µM (active) and 16.1 µM (active),inactive,inactive,inactive,–,17.2 µM (active),inactive,–
CC(C)[C@H](NC(=O)[C@H](CC(=O)O)NC(=O)[C@H](CCCCN)NC(=O)[C@@H](N)CCCN=C(N)N)C(=O)N[C@@H](Cc1ccc(O)cc1)C(=O)O (H-RKDVY-OH),inactive,inactive,inactive,inactive,inactive,–,inactive,inactive,inactive,–,–,inactive,inactive,inactive,inactive,inactive,–,–,–,–
C[Se]CC[C@H](N)C(=O)O,inactive,inactive,inactive,inactive,inactive,–,–,inactive,–,–,–,inactive,inactive,inactive,–,inactive,–,–,–,–
Oc1ccc(Cl)c2c1CCC2,inactive,inactive,inactive,–,inactive,–,inactive,inactive,–,–,–,inactive,inactive,inactive,inactive,inactive,–,–,–,–
CCOc1ccc([N+](=O)[O-])cc1,31.1 µM (active),31.1 µM (active),inactive,55.8 µM [inconclusive] (active),6260 nM [inconclusive] (active),–,–,27.7 µM (active),inactive,44.3 µM (active),49.7 µM (active),–,1.96 µM (active),55.3 µM (active),inactive,–,–,–,–,–
O=C1OC(=O)c2cc(-c3ccc4c(c3)C(=O)OC4=O)ccc21,inactive,inactive,inactive,inactive,inactive,–,inactive,inactive,inactive,–,–,–,inactive,inactive,inactive,inactive,inactive,–,–,inactive
CC(=O)O[C@H]1C[C@@H]2CC[C@@H]3[C@H](CC[C@@]4(C)[C@H]3C[C@H]([N+]3(C)CCCCC3)[C@@H]4OC(C)=O)[C@@]2(C)C[C@@H]1[N+]1(C)CCCCC1,inactive,inactive,inactive,inactive,inactive,inactive,inactive,inactive,inactive,–,–,–,inactive,inactive,inactive,inactive,–,–,–,–
COC1[C@@H](O[C@@H]2O[C@H](C)[C@@H](O[C@H]3C[C@@](C)(O)[C@H](OC(=O)CC(C)C)[C@H](C)O3)[C@H](N(C)C)[C@H]2O)[C@@H](CC=O)C[C@@H](C)[C@@H](O)/C=C/C=C/C[C@@H](C)OC(=O)C[C@H]1OC(C)=O (some centres not stated),inactive,inactive,inactive,inactive,inactive,–,–,inactive,inactive,–,–,inactive,inactive,inactive,inactive,inactive,–,–,–,–
C(=C\c1ccncc1)/c1ccccc1,inactive,inactive,inactive,inactive,inactive,–,inactive,inactive and 21.1 µM (active),23.7 µM (active) and 13.3 µM (active),–,–,inactive,13.3 µM (active),inactive,inactive,inactive,–,–,–,–
O=C[C@H](O)[C@@H](O)[C@@H](O)[C@H](O)CO,inactive,inactive,inactive,inactive,inactive,–,inactive,inactive,inactive,–,–,inactive,inactive,inactive,inactive,inactive,–,–,–,–
O=C(O)/C=C/C(=O)Nc1ccc(S(=O)(=O)Nc2nccs2)cc1,inactive,inactive,inactive,inactive,inactive,–,inactive,inactive,inactive,–,–,inactive,inactive,inactive,inactive,inactive,–,–,–,–
